PubChem BioAssay (NCI)
Compounds without any hit were thinned out: in the full panel of roughly 79,000, 15% have a hit. Values without a mark were called inactive. Calls of active or inactive are those of the source. No stated cut-off is given here; in the data, active means growth inhibition above about 70%; inactive means the rest.

Key:
[1] = NCI Yeast Anticancer Drug Screen. Data for the rad50 strain (AID 155);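 further: 0% = growth of vehicle-only cultures of the same strain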; conditions: S. cerevisiae rad50 strain growth inhibition; at 50.0 µM; active compounds read high
Method in brief: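 DNA repair mutant yeast, compound exposure, growth read-out; inhibition is taken relative to vehicle.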

[2] = NCI Yeast Anticancer Drug Screen. Data for the mec2-1 strain (AID 157); conditions: S. cerevisiae mec2-1 strain, at 50.0 µM, active compounds read high
Method in brief: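 Strain: mec2-1 (DNA repair/cell cycle alteration). Compound exposure, then growth measured; inhibition expressed relative to vehicle.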

[3] = NCI Yeast Anticancer Drug Screen. Data for the sgs1 mgt1 strain (AID 161);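 further: 0% = growth of cultures given vehicle only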; conditions: S. cerevisiae sgs1 mgt1 strain, at 50.0 µM, active compounds read high
Method in brief: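 Test agents were incubated with a DNA-repair-mutant yeast strain. Growth was then read and compared against vehicle-treated controls.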

[4] = NCI Yeast Anticancer Drug Screen. Data for the cln2 rad14 strain (AID 165);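 further: 0% = growth equal to vehicle treated cultures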; conditions: S. cerevisiae cln2 rad14 strain, at 50.0 µM, active compounds read high
Method in brief: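 Compounds are applied to the cln2 rad14 yeast strain, and growth is then compared with that of vehicle-treated cultures to give inhibition.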

[5] = NCI Yeast Anticancer Drug Screen. Data for the bub3 strain (AID 167); conditions: S. cerevisiae bub3 mutant strain, at 50.0 µM, active compounds read high
Method in brief: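 In this screen, a yeast mutant lacking normal mitotic checkpoint function is challenged with compound. Relative growth versus vehicle gives the inhibition value.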

[6] = NCI Yeast Anticancer Drug Screen. Data for the mlh1 rad18 strain (AID 175); conditions: S. cerevisiae mlh1 rad18 strain growth inhibition; at 50.0 µM; active compounds read high
Method in brief: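 Read-out is yeast growth inhibition, calculated against vehicle-only controls. The compound was applied to a strain engineered with DNA damage repair alterations.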

Compound | growth inhibition [1] | growth inhibition [2] | growth inhibition [3] | growth inhibition [4] | growth inhibition [5] | growth inhibition [6]
CC(=O)Nc1ccc(-c2nnc(SCC(=O)Nc3ccc(C)cc3)o2)cc1 | -15% | -5.5% | -5.8% | 8.4% | -13.7% | -38.3%
C[C@]12CC[C@@H]3c4ccc(OS(=O)(=O)O)cc4CC[C@H]3[C@@H]1CCC2=O | 22.2% | -0.4% | 12.2% | 18.4% | 23.6% | 3.15%
FC(F)(c1nnnn1Cc1ccccc1)C(F)(F)C(F)(F)C(F)(F)C(F)(F)C(F)(F)C(F)(F)C(F)(F)c1nnnn1Cc1ccccc1 | 10.2% | 13.7% | -11.7% | -2.65% | 7.95% | 19.3%
CC1=CC(=O)C2C(C)(C)CCCC2(C)C1(O)CCc1ccoc1 (stereo unspecified) | 96.2% (active) | 88% (active) | 93.4% (active) | 92.2% (active) | 89.7% (active) | 96.8% (active)
CN(C)C1Cc2ccccc2C1OC(=O)c1ccccc1 (stereo unspecified) | 27% | 20.2% | 11% | 22.1% | 14.6% | 37.1%
CCOC(=O)C1=NN(c2ccc(C)cc2)C2=CC(C)=NN(C)C(=S)N21 | -18.1% | -7.3% | -21.8% | -13.6% | 7.1% | -49.3%
COc1cc(CNc2nc3ccccc3nc2C(=O)O)cc(OC)c1OC | 10.3% | 3.05% | -8.75% | 5.1% | -2.15% | -0.4%
CC(=O)c1c(C)c(Cl)c(C)c(Cl)c1O | -14.6% | 2.75% | 17.6% | 7.4% | 26.4% | 7%
C=C(CCCC(=C)C(N)=O)C(N)=O | -14.4% | -14.5% | -12.1% | 2.55% | -0.85% | -27.4%
NC(=O)CS | -14.3% | -17.2% | -21.8% | -11.7% | -14.1% | -22.1%
CC1CCC(CCBr)CC1 (stereo unspecified) | 5.8% | -9.9% | 5.15% | -3.15% | 0.9% | 2.25%
O=C(c1ccccc1)c1ccccc1C(=O)c1ccccc1 | 77% (active) | 25.6% | 54% | -43% | 70.4% (active) | 52%
CCCCCNC(=O)c1cccc(C)c1 | -11.1% | -13.2% | -7.65% | -13.6% | -25.4% | -1.2%
CC1CN1C(=O)Nc1cccc2c(NC(=O)N3CC3C)cccc12 (stereo unspecified) | -21.9% | -12.4% | -8.85% | -15.8% | 22.4% | -2.45%
CSc1nc(NC2OC(COC(C)=O)C(OC(C)=O)C(OC(C)=O)C2OC(C)=O)c(C(=O)CCl)c(=O)n1C (stereo unspecified) | 6.8% | 15.9% | 3.15% | 5.8% | 5.1% | 24.5%
CS(=O)(=O)c1c(N)c2nc(Cl)cn2c2nc3ccccc3nc12 | -11.4% | -2.1% | -10.3% | -9.15% | -27.1% | -16.5%
CCCCNc1nc2ccccc2c2c1ncn2CC(C)C | -7.4% | 34.5% | 14.1% | 23.5% | 46.5% | 30.3%
CC(C)(C)c1ccc(SCC#CCOc2ccc(Cl)cc2)cc1 | -6.2% | 4.2% | -4.8% | -23.6% | -7.3% | -20.4%
CC(C)(C)[Si](C)(C)OCC1CCC(n2cnc3c(N)ncnc32)O1 (stereo unspecified) | 19.7% | -3.1% | -6.2% | -4.7% | -1.95% | 6.7%
O=C1NCCCCCC1S(=O)c1ccccc1 (stereo unspecified) | -7.8% | -10.2% | -8.5% | 28.6% | -11.8% | -11.8%
Cc1ccc(-n2cnc(C(=N)C#N)c2N)cc1 | -15.6% | -31.7% | -10% | -12.1% | 9.55% | -13.1%

Compound | growth inhibition [1] | growth inhibition [2] | growth inhibition [3] | growth inhibition [4] | growth inhibition [5] | growth inhibition [6]
CCc1c(CNc2ccc(Cl)c(Cl)c2)ccc2nc(N)nc(N)c12 | 90.7% (active) | 92.2% (active) | 91.9% (active) | 90% (active) | 90.5% (active) | 89.7% (active)
CCCCCCCCCCCCCCNC(=O)CCl | 14.8% | -17.5% | -5.8% | -8.5% | -9.25% | -16.2%
Nc1ncnc2c1ncn2C1OC(COP(=O)(O)OP(=O)(O)OCC2OC([n+]3cccc(C=O)c3)C(O)C2O)C(O)C1O (stereo unspecified) | 10.6% | 4.4% | 6.85% | -4.1% | 0.6% | 12.3%
Cc1ccc(S(=O)(=O)c2ccccc2C)s1 | -9% | -32.5% | -16.4% | 11.5% | -14.6% | -12.1%
CC(=O)CC(=O)Nc1ccc(Cc2ccc(Br)cc2)cc1 | 23.7% | -5.55% | 9.55% | 18.5% | 4.15% | 18.9%
O=C(NC(=S)Nc1ccc(Cl)c(Cl)c1)c1cccc([N+](=O)[O-])c1 | -6.45% | 3.35% | 10.9% | 0.65% | -3.2% | 5.7%
Cc1ccc(S(=O)(=O)NC2C(=O)c3ccccc3C(=O)C2n2cnc3ccccc32)cc1 (stereo unspecified) | 14.3% | 1.8% | -10.9% | -16.9% | -14.9% | -28.8%
O=C(NC(Cc1cccnc1)C(=O)O)c1ccccc1 (stereo unspecified) | 2.85% | 11.4% | 8.55% | -16.4% | 12.9% | 7.65%
COc1cc([N+](=O)[O-])cc2c1OC1(C=C2)Oc2ccccc2N1C (stereo unspecified) | -36.1% | -25.9% | -16.3% | -16.8% | -22.9% | -17.9%
CC1CCC(=O)C(C(=O)CC2CC(=O)NC(=O)C2)C1 (stereo unspecified) | 31.6% | 1.45% | 19.7% | -30.3% | 2.3% | 4.55%
CCCCCCCC(=O)Nc1ccc(-n2c(=O)cc(C)n2C)cc1 | 15.7% | -1.25% | 12.2% | -32% | -7.7% | 14.1%
CC1(C)C=C(C(=O)O)C(C)(C)N1O | -8.95% | -25.8% | 5.65% | 6.9% | 14.3% | 2.25%
CC(=O)NNc1nc(C)c(C(/C=C/c2ccc([N+](=O)[O-])cc2)=N/NC(N)=O)s1 | 23.6% | -12.7% | 24.2% | 16.6% | 8.75% | 10.3%
O=C1CSC(c2ccc(Cl)c(Cl)c2)N1c1nncs1 (stereo unspecified) | -18.7% | 11.8% | 17.1% | 10.4% | 14.7% | 23.4%
Cc1cc(=O)oc2c(-c3ccccc3)nnc(Cl)c12 | 21.4% | 15% | 16.2% | 13.9% | 18.1% | 40.5%
C/C(=N/NC(N)=O)C(=O)O | -0.15% | 10.7% | 2.5% | -48.4% | -2.95% | 13.7%
CSc1ccc(C2OC(=O)c3ccccc32)c2ccccc12 (stereo unspecified) | 20.4% | -11.6% | 21.2% | 8.25% | -14.8% | 5.1%
C[N+](C)(CCNc1ccc(NCC[N+](C)(C)Cc2ccc([N+](=O)[O-])cc2)c2c1C(=O)c1c(O)ccc(O)c1C2=O)Cc1ccc([N+](=O)[O-])cc1 | 72.2% (active) | 84.6% (active) | 77.9% (active) | 78.1% (active) | 76.7% (active) | 76.8% (active)
CC(c1ccccc1O)C1CCCCC1N=O (stereo unspecified) | -0.15% | 3% | 16.1% | -48.5% | 15.2% | -4.15%
Cc1c[n+]([O-])n(-c2ccccc2)n1 | 4.65% | -4.9% | 0.7% | -38.7% | 11.6% | -4.8%
